PAX8 inh HTS – inhibitors of PAX8-driven TPO luciferase reporter, primary screen, RMG-I cells, single concentration. SteadyGlo, 24 h. inhibition, % at 12.6 µM. actives 1.2% (n = 360,000). AID 652154, 2013;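 active means mean replicate inhibition at least 60% with every replicate also reaching 60%; inconclusive means only one of the two criteria is met; inactive means mean below 60% and not all replicates reaching 60%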;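 further: luciferase light reporting Pax8 driven TPO promoter activity; plate controls were median of neutral control wells for no effect and mitoxantrone controls for full effect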
esBAF inh – Bmi1 luciferase reporter increase in mESCs, primary screen, esBAF inhibitor project, mouse ES cells, Bmi1 luciferase knock-in, single point; 24 h; 100% = twice the neutral-well signal; reporter increase, % at 12.5 µM; actives 2% (n = 350,000); in the data active means activation above about 40%; inconclusive means no clear call, values can overlap the other calls;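 further: 0% = median of the plate's neutral control wells and 100% = double that signal; a rise in the Bmi1 reporter signal indicates esBAF inhibition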
EWS-Fli block – EWS/Fli-driven NR0B1 reporter inhibitors, primary screen, A673 cells, NR0B1 luciferase, luminescence, MLPCN library. viability-normalised. inhibition, % at 12.6 µM. actives 0.67% (n = 350,000). AID 651661, 2012;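 active means mean inhibition of at least 50% after viability correction, with every replicate also passing that limit; inconclusive means mean reaches 50% but only one of two replicates passes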;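 further: firefly luciferase signal divided by Alamar Blue viability fluorescence both relative to DMSO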
Wnt act – Wnt/beta-catenin pathway activators, primary screen, cell-based, plate reader, single point; Wnt/beta-catenin reporter cell assay, activator; activation, % at 9.35 µM; actives 1.2% (n = 300,000); AID 743398, 2014; in the data active means activation above about 30%, passing the limit was not always enough; inconclusive means no clear call, values can overlap the other calls;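 further: 0% = neutral control wells and 100% = positive control wells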
MITF TRPM1 inh – inhibitors of MITF-dependent TRPM1 promoter reporter, primary screen, cell-based, SK-MEL-5, single point, luciferase; SK-MEL-5 TRPM1 promoter luciferase, 24 h; inhibition, % at 12.5 µM; actives 0.83% (n = 330,000); AID 488899, 2010;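 active means mean inhibition across replicates of 60% or more, whatever share of single replicates reaches that level; inconclusive means some that reach 60%, reason not given; inactive means mean inhibition across replicates below 60%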
MITF TRPM1 HTS – activators of MITF-driven TRPM1 promoter reporter, primary screen, cell-based, SK-MEL-5, luciferase, single point; SK-MEL-5 TRPM1-promoter luciferase, 24 h; % of positive control, neutral wells = 0; activation, % at 12.5 µM; actives 0.75% (n = 300,000); AID 588334, 2011;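 active means mean activation of at least 80% with every replicate also reaching 80%; inconclusive means mean reaches 80% but some replicate falls short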;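 further: 0% = neutral control wells and 100% = parthenolide positive control wells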
Starred values were filed as active, the others as inactive; ? = inconclusive; nt = no result given. The list is not random: actives were taken first. Their share in the collection is about 4%.

SMILES	PAX8 inh HTS	esBAF inh	EWS-Fli block	Wnt act	MITF TRPM1 inh	MITF TRPM1 HTS
COc1ccc(NC(=O)C2=Cc3ccccc3OC2)cc1	-73.8	-24.2	3.4	13.3	-11.6	13.3
Cn1c(=O)c2c(ncn2CC(=O)OCC(=O)NCc2ccccc2Cl)n(C)c1=O	9.5	nt	nt	36.3*	-0.7	1.5
CO[C@H]1CN(C)C(=O)c2ccc(NC(=O)C3CCCC3)cc2OC[C@@H](C)N(CC2CC2)C[C@@H]1C	5.3	4.9	9.9	nt	nt	nt
Clc1ccc(-n2nnnc2Sc2ncnc3sccc23)cc1	nt	-16.2	nt	nt	65.9*	nt
CO[C@H]1CN(C)C(=O)c2cc(NC(=O)Nc3ccccc3)ccc2OC[C@H](C)N(C(=O)CC2CC2)C[C@@H]1C	4.8	47.8*	5.7	nt	nt	nt
COc1ccc2c(c1)O/C(=C\c1ccco1)C2=O	-59.9	30.1	-62.0	10.9	-69.2	72.2
C=CCn1c(N)c(C(=O)NCCC2=CCCCC2)sc1=S	nt	46.9*	-56.7	10.3	-70.3	62.9
Clc1ccc(C2Nc3cccc4cccc(c34)N2)c(Cl)c1	15.9	-6.4	1.6	-2.8	8.0	nt
Cc1noc(C)c1NC(=O)N(C)C[C@@H]1Oc2ccc(NC(=O)Nc3ccccc3)cc2C(=O)N([C@H](C)CO)C[C@@H]1C	-52.6	4.7	-13.6	nt	nt	nt
C[C@@H]1CCCCO[C@@H](CN(C)C(=O)Nc2ccc(C(F)(F)F)cc2)[C@H](C)CN([C@H](C)CO)C(=O)c2cc(NS(=O)(=O)c3cccs3)ccc2O1	85.5*	5.6	27.3	nt	nt	nt
COCCNC(=O)C/C(C)=N/NC(=O)C(=O)NC1CCCCC1	100.8*	2.7	6.6	-0.7	0.1	3.3
O=C(Cn1cc(SCc2cccc(Cl)c2)c2ccccc21)N1CCOCC1	-51.3	62.4*	nt	nt	-14.3	16.8
Nc1c(-c2cccc(Cl)c2)cnc2c(-c3ccccc3)cnn12	-176.0	60.0*	-126.7	44.8*	-71.2	57.8
COc1ccc(S(=O)(=O)N(C)C[C@@H]2OCCCC[C@H](C)Oc3ccc(NS(=O)(=O)c4ccc(Cl)cc4)cc3C(=O)N([C@H](C)CO)C[C@@H]2C)cc1	78.8*	nt	17.0	nt	nt	nt
COc1cc(-c2csc(N3CCOCC3)n2)cc(OC)c1OC	nt	-0.1	nt	-3.8	5.7	-4.4
O=[N+]([O-])c1ccc(O)c(C=NN2CCCCC2)c1	-5.8	nt	3.9	-4.5	nt	nt
C[C@@H]1CN([C@@H](C)CO)C(=O)c2cc(NS(=O)(=O)c3cccs3)ccc2O[C@@H](C)CCCCO[C@@H]1CN(C)C(=O)Nc1ccc(C(F)(F)F)cc1	41.8	nt	31.5	nt	nt	nt
CC(=O)N(C)c1ccc(NC(=O)c2ccco2)cc1	-84.1	28.2	nt	35.0*	-32.9	35.1
CO[C@@H]1CN(C)C(=O)c2cc(NC(C)=O)ccc2OC[C@@H](C)N(C(=O)CC2CC2)C[C@H]1C	nt	4.1	0.1	nt	nt	nt
C[C@H](CO)N1C[C@H](C)[C@H](CN(C)S(=O)(=O)c2ccc(F)cc2)Oc2ccc(NS(=O)(=O)c3ccc(F)cc3)cc2C1=O	-2.3	-0.2	5.5	nt	nt	nt
COC(=O)C1=C(C)N(Cc2ccc(C(F)(F)F)cc2)C(=NCc2ccc(C(F)(F)F)cc2)NC1c1cccc(F)c1 (stereo not drawn)	32.6	nt	56.5*	-24.5	nt	nt
N#C[C@@H]1[C@H](c2ccc(-c3cccc(F)c3)cc2)[C@H](CO)N1C(=O)CN1CCOCC1	3.0	4.3	1.9	nt	nt	nt
Cc1ccc(S(=O)(=O)N[C@H]2CC[C@@H](CCn3cc(-c4cccc(F)c4)nn3)O[C@H]2CO)cc1	25.3	15.6	20.7	nt	nt	nt
COc1ccc(C(=O)COC(=O)c2cc(=O)[nH]c3ccccc23)c(OC)c1	-11.4	nt	-46.8	26.5	-95.4	100.0*
COc1ccc(/[N+]([O-])=C/c2ccoc2)cc1	-154.3	80.4*	-57.1	41.3*	-106.2	106.0*
SMILES	PAX8 inh HTS	esBAF inh	EWS-Fli block	Wnt act	MITF TRPM1 inh	MITF TRPM1 HTS
N#C/C(=C\c1ccc(Cl)c([N+](=O)[O-])c1)c1ccccn1	40.0	nt	17.4	-0.8	0.6	0.0
Oc1c(I)cc(I)c2cccnc12	99.8*	-14.3	51.8*	-1.9	20.5	-21.4
O=C(COC(=O)C12CC3CC(CC(O)(C3)C1)C2)NCCc1ccc(Cl)cc1	-4.2	nt	-15.9	-1.8	-8.0	9.2
c1ccc(-c2cn3nc4c(nc3n2)CCCC4)cc1	nt	nt	nt	nt	73.1*	-73.2
c1ccc(C2Oc3ccccc3C3CC(c4cccs4)=NN32)cc1 (stereo not drawn)	-5.9	85.5*	-23.5	37.8*	-6.3	7.8
CCc1cccc(NC(=O)CCc2c(C)nn(-c3ccc(N4CCCCC4)nn3)c2C)c1	-64.9	-4.3	-35.3	15.3	-38.3	27.2
O=C(CCS(=O)(=O)c1ccccc1)Nc1nc2c(s1)COc1ccccc1-2	69.5*	-4.9	-20.1	-5.0	1.2	-2.4
C[C@@H]1CCCCO[C@@H](CN(C)C(=O)Nc2ccc(C(F)(F)F)cc2)[C@@H](C)CN([C@H](C)CO)C(=O)c2cc(NS(=O)(=O)c3cccs3)ccc2O1	nt	nt	10.1	nt	nt	nt
Cn1c(-n2c(-c3ccco3)nc3ccccc3c2=O)nc2ccccc21	nt	49.0*	nt	8.1	-20.6	18.8
COc1cc2oc(-c3ccc(O)cc3)cc(=O)c2c(O)c1OC	nt	18.2	1.1	-0.7	-26.4	25.3
CCc1cc2c(=O)c(-c3cnn(-c4ccccc4)c3)c(C)oc2c(CN2CCCCC2)c1O	1.0	-4.8	nt	-3.1	5.1	nt
COc1ccc(C(=O)Nc2ccc3c(c2)OCCO3)c(OC)c1	-147.1	0.0	-34.0	55.1*	nt	nt
COc1ccccc1OCc1nc2ccccc2n1C	-78.9	47.6*	-88.0	3.0	-45.9	44.1
Cc1ccc(-n2nnnc2CNC(=O)c2ccc(Br)o2)cc1C	9.0	-0.8	nt	-2.8	0.5	3.2
Cc1ccccc1Nc1c(-c2ccccn2)nc2ccccn12	30.2	-24.8	51.6*	-4.1	34.3	-28.9
C[C@@H](CO)NC(=O)c1ccc2c3n(nc2c1)-c1ccccc1CO3	29.8	-47.5	8.8	8.8	-3.1	5.6
CC1=C/C(=N\NC(=S)Nc2cccnc2)CC(C)(C)C1	12.3	0.7	28.8	-3.5	62.4*	-62.6
O=C(O)CSc1ncnc2scc(-c3ccc(Br)cc3)c12	-8.3	-1.7	2.3	-0.8	1.5	-2.1
COCC(=O)N1CC2(C1)CN(C(=O)c1ccccn1)[C@@H](CO)c1c2c2ccc(OC)cc2n1C	nt	nt	0.6	nt	nt	nt
CCCNC(=O)[C@@H]1[C@@H](CO)[C@@H]2Cn3c(ccc(-c4ccccc4)c3=O)[C@@H]2N1C(=O)c1ccccc1F	-1.4	0.7	-4.2	nt	nt	nt
COC(=O)c1cc(-c2ccccc2)sc1N	-128.0	51.3*	nt	10.3	-67.0	69.6
COc1cc(SC)ccc1C(=O)Nc1ccc(C)cc1	-87.7	nt	-37.3	50.2*	-15.9	14.4
CCCNC(=O)N1C[C@H](O)COC[C@H]2O[C@@H](CC(=O)OC)CC[C@@H]21	nt	5.8	nt	nt	nt	nt
Cc1cc(C)nc(SCC(=O)N2CCc3ccccc32)n1	-94.7	41.8*	nt	13.2	-50.6	54.2
O=[N+]([O-])c1ccc(COc2ccc(CN3CCCC3)cc2)cc1	-72.7	24.3	-48.2	9.6	-105.6	100.5*

High-throughput results: PubChem, Broad Institute
